Screening data: PubChem BioAssay, Paczesny and Yang Labs, IUPUI and University of Michigan
ST2 inh: blocks human ST2 binding to IL-33 | AlphaLISA ST2-Fc/biotin-IL-33 interaction, 1 h | hit rate 2.3% among 78,000 | inhibition, % for hits at 17 µM; in the data active = inhibition above about 30%
* marks the source's active call; other numbers are inactive results; i = inactive. Many of the other results were omitted from the sample, so hits are more common in it than they were.

SMILES	ST2 inh
CC(C)c1[nH]nc2c1C(c1cccc(Cl)c1Cl)C(C#N)=C(N)O2 (stereo not drawn)	i
CCN(CC)c1ccc(C(=O)Nc2nc3ccc4sc(C)nc4c3s2)cc1	i
CCOC1=NC2Nc3ccccc3N(CC)C2C1c1ccc([N+](=O)[O-])cc1 (stereo not drawn)	i
COc1cc([N+](=O)[O-])cc(CN2CCN(c3cc(C)ccc3C)CC2)c1O	41%*
CCN(CC)c1ccc(C=NS(=O)(=O)c2ccc(C)cc2)cc1	i
O=C(CN1C(=O)C(=O)c2ccccc21)Nc1ccc(Br)cc1	i
COc1cccc(CNc2ccc3c(c2)ncn3C)c1OC	i
CCC(Sc1nc2c(c(=O)n1-c1ccc(Cl)cc1)SCC2)C(=O)OC (stereo not drawn)	i
Cc1ccccc1C(=O)Nc1cc2cccc([N+](=O)[O-])c2oc1=O	i
O=C(CC1SC(=Nc2ccccc2)N(S(=O)(=O)c2ccccc2)C1=O)Nc1ccccc1 (stereo not drawn)	i
CCCC(=O)Oc1ccc(C2C(C(=O)OCC)=C(N)OC3=C2C(=O)CC(C)(C)C3)cc1 (stereo not drawn)	i
O=C(Cn1c(=O)[nH]c2ccsc2c1=O)NCc1cccs1	i
COc1cccc(NC(=O)N[C@H]2C[C@@H](c3nc(-c4ccccc4)no3)N(C)C2)c1	i
CC(=O)N1CCN(c2ccc([N+](=O)[O-])c(NC(C)C34CC5CC(CC(C5)C3)C4)c2)CC1 (stereo not drawn)	i
NC(=O)CSc1nnc2c(n1)[nH]c1ccccc12	i
COc1cccc(C(=O)Nc2ccc([N+](=O)[O-])cc2Br)c1	i
O=C(c1ccco1)N1CCN(C(=O)c2cccn3c(=O)c4c5c(sc4nc23)CCCC5)CC1	i
C(=C\c1ccccn1)/c1cccc(-n2cnnc2)c1	i
Cc1sc(NC(=O)C(C)(C)C)c(C(N)=O)c1C	i
NC(=O)c1ccc(N2CCN(Cc3cccc(-n4cccn4)c3)CC2)nc1	i
O=C(OC[C@H]1O[C@@H](OC(=O)c2cc(O)c(O)c(O)c2)[C@H](OC(=O)c2cc(O)c(O)c(O)c2)[C@@H](O)[C@@H]1OC(=O)c1cc(O)c(O)c(O)c1)c1cc(O)c(O)c(O)c1	i
Cc1[nH]c2ccccc2c1C(C[N+](=O)[O-])c1ccco1 (stereo not drawn)	36%*
Cc1occc1C(=O)N(C)C(Cc1ccccc1F)C1CCN(C(=O)[C@H]2C[C@@H]3C=C[C@H]2C3)CC1 (stereo partly drawn)	i
Nc1ccc(C(=O)Nc2ccc(-c3nc4ccc(NC(=O)c5ccc(N)cc5)cc4[nH]3)cc2)cc1	30%*
NS(=O)(=O)c1ccc(N=Cc2ccc(Br)cc2)cc1	i
SMILES	ST2 inh
CCSc1nnc2n(C)c(=O)c3c(n12)-c1ccccc1CC31CCCCC1	i
COCc1nc(CNC2CCCC(C)(C)C2)no1 (stereo not drawn)	i
Cc1ccc(C)c(N2CCN(Cc3cc4c(cc3[N+](=O)[O-])OCO4)CC2)c1	32%*
Cc1ccc(C(=O)Nc2cc(Cl)ccc2C)cc1	i
O=C(O)CCCC[C@H]1SC[C@H]2NC(=O)N[C@H]21	96%*
O=C1NC(=O)/C(=C/c2ccc([N+](=O)[O-])cc2)S1	i
COc1cc(NC(=O)c2cccc(Br)c2)c(OC)cc1Cl	i
N#CC(C#N)=C1C(Cl)=C(N2CCCCC2)c2ccccc21	82%*
CC(c1nnc(SCC(=O)O)n1-c1ccccc1)n1ccnc1 (stereo not drawn)	31%*
O=C(CNC(=O)c1cccs1)NC1CC1	i
COc1ccc(N2CCN(C3CCCN(C(=O)CC4=CCCCC4)C3)CC2)cc1 (stereo not drawn)	i
COc1cc(C(=O)Nc2c(C(=O)Nc3ccc(F)cc3)oc3ccccc23)cc(OC)c1OC	i
COc1ccc(-n2nc3c(c2NC(=O)c2ccco2)CS(=O)C3)cc1 (stereo not drawn)	i
OCC1CCCN1Cc1cccc(Cl)c1 (stereo not drawn)	i
O=c1oc2ccc(Cl)cc2c2c1SC(C(F)(F)F)C2 (stereo not drawn)	i
O=C(NCCN1CCOCC1)C1c2ccccc2C(=O)N2CCc3ccccc3C12 (stereo not drawn)	i
Nc1nc2c(c(=O)[nH]1)CCN(C(=O)CSC13CC4CC(CC(C4)C1)C3)C2	i
Nc1nc(-c2ccccc2)c(Br)c(=O)[nH]1	i
O=C(Nc1nc2ccc(F)cc2s1)c1ccc(S(=O)(=O)N2CCc3ccccc3C2)cc1	i
Cc1ccccc1Oc1ccc(N2C(=O)C3C4C=CC(C4)C3C2=O)cc1 (stereo not drawn)	i
Nc1cc2c3c(cccc3n1)C(=O)c1ccccc1-2	34%*
CN(C)/C=C/C=C/C=C1\CCC/C(=C\C=C\N(C)C)C1=O	63%*
CN1C[C@@H](NC(=O)c2ccc(-c3ccccc3)cc2)C[C@H]1c1nc(-c2ccc(Cl)cc2)no1	i
O=C1OC(c2ccccc2Cl)=N/C1=C\C=C\c1ccccc1	34%*
